Among the data in PubChem BioAssay (EPA / NIEHS) are outcome and AC50 values, retold here.

Inconclusive results are not listed. Activity calls are given as the source filed them. Rule for the calls: active = hit-call score of the fitted dose curve at least 0.9, where 1 is the maximum; inconclusive = response in the unintended direction; inactive = score below 0.9.

This test is described as follows: ACEA_ER_AUC_viability: ACEA Biosciences xCELLigence Real-Time Cell Analysis on Estrogen Receptor Agonism for Viability (AID 2283782).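 Note: continuous compound exposure with impedance area under curve over 80 h; hit means loss of impedance signal meaning reduced cell growth or viability.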 In outline: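 T47D cells preconditioned in phenol red-free RPMI with charcoal-stripped FBS, then dosed with 8-point 1:4 series from 100 uM (up to 0.5% DMSO). Impedance monitored up to ~80 h; area-under-curve loss versus DMSO taken as viability.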
On to `COc1ccc2nc(N)sc2c1`, for which the compound was called inactive. For orientation: AC50 means the concentration at which the activity in the assay is half-maximal. `C1CN(SSN2CCOCC2)CCO1`: the half-maximal activity concentration (AC50) is 82.4 µM (active). As to `COc1cc(C)ccc1C(C)C`, the call was inactive.

Turning to `CCCCCCCC/C=C\CCCCCCCC(=O)OCCO`, the AC50 was 4.96 µM (active). As to `CC(C)=CCC/C(C)=C\C#N`, the result was inactive. On the same count and under the same terms, to `O=Nc1ccc(O)cc1` belongs “inactive”. In the case of `C=C(C)CCO`, the AC50 was 65.9 µM (active).

Take `CCCCCCCCCCCCCCCC[N+](C)(C)CC`: the half-maximal activity concentration (AC50) is 12.3 µM (active). In the case of `C/C=C\C/C=C/CCCCCCCCOC(C)=O`, the half-maximal activity concentration (AC50) is 82.3 µM (active).
